Screening data from PubChem.
Most compounds without a hit are left out; they make up all but 7.1% or so of the library.
M1 antagonist: blocks the rat M1 muscarinic receptor response to acetylcholine | CHO-M1 cells, Fluo-4 calcium, ACh EC80 antagonist mode; stronger effect = lower value | P08482 | B-score at 10 µM | 64,000 tested, 3.4% active;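 active means calcium fluorescence response, raw or row-and-column corrected B-score, differing from the plate sample mean either way at a set confidence level, mostly lower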
M1 ag: M1 muscarinic receptor agonism; 64,000 tested, 3% active; AID 626; CHO-M1 cells, Fluo-4 calcium fluorescence, agonist mode; stronger effect = higher value; B-score at 10 µM;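 active means fluorescence rise, raw or as B-score row- and column-corrected plate score, outside the 99.7% band of its plate's samples, either direction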
PTK2B oligo ant: blocks oligomerization of human Pyk2 in cells; Q14289; Q293 cells, Pyk2 FERM NanoBiT luminescence; stronger effect = lower value; z-score (the deposit names both 25 µM and 10 µM); 99,000 tested, 0.83% active; AID 1347419;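 active means Z-score of -3 or lower, scaled per plate to the spread of control and sample wells; inactive means z-score above -3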;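 further: negative z-score means lost luminescence so less FERM oligomerization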
Target sequence (Q14289 whole entry, looked up): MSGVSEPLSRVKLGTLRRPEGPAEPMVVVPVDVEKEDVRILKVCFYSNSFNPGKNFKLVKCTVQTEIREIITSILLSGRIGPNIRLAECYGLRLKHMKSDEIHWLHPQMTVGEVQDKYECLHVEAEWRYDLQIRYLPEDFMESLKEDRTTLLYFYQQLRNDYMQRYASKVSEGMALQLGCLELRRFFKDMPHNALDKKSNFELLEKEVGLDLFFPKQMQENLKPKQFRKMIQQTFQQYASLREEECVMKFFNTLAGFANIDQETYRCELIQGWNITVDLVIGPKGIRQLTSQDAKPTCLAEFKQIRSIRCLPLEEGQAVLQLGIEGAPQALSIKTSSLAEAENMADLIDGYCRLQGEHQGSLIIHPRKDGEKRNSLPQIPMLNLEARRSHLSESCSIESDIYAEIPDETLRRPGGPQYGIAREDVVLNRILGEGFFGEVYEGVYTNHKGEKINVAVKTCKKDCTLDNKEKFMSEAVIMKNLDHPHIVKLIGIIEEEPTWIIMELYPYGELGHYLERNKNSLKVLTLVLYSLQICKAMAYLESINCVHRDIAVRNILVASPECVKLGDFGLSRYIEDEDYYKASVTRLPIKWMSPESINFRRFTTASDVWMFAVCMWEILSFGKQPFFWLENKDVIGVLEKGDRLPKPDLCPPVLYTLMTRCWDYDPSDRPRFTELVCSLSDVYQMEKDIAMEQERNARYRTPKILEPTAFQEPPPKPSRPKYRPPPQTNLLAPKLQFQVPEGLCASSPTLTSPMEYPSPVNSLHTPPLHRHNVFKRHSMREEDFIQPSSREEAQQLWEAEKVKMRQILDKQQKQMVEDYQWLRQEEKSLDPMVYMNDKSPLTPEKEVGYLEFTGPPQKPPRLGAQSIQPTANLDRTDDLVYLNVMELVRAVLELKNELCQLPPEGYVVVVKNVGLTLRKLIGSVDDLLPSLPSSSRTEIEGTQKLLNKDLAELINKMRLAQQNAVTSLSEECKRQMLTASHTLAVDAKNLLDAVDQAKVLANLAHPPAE
Cav32 inh: blocks human Cav3.2 T-type calcium channel; AID 449739; 100,000 tested, 4% active; B-score at 10 µM; Cav3.2-expressing cells, Fluo-4 calcium fluorescence FDSS; stronger effect = lower value; O95180;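 active means single-dose well whose peak fluorescence ratio is a statistical outlier from its plate by either plate-standardised score or position-corrected B-score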
* hit, by the source's call; . = not tested or not shown.

SMILES | M1 antagonist | M1 ag | PTK2B oligo ant | Cav32 inh
Cc1cccc(N2CCN(C(=O)NCc3ccc(Cl)cc3)CC2)c1 | . | . | 1.5 | -9.6*
CCn1c(=NC(=O)CSC(C)=O)sc2ccccc21 | 0.96 | 0.15 | 1.7 | -7.3*
CN(C)c1ccc(NC(=O)CN2CCC(N3CCCCC3)CC2)cc1 | . | . | -0.09 | -0.079
Cc1cc(C)c(NC(=O)c2ccc(CN3CCc4ccccc4C3)cc2)c(C)c1 | . | . | 0.64 | -4.3*
C=CCn1c(SCC(=O)Nc2ccccc2)nc2scc(-c3cccs3)c2c1=O | . | . | -0.76 | -5.1*
O=C(Nc1cccc(S(=O)(=O)N2CCOCC2)c1)c1c2c(nc3ccccc13)CCC2 | . | . | -0.62 | .
CC(C)CC(CO)N1CCN(C(=O)c2ccc(Cl)c(Cl)c2)CCC1=O (centres undefined) | . | . | . | 1.2
c1ccc(CCNc2ncnc3nc[nH]c23)cc1 | -1.1 | -1.1 | 0.09 | 0.67
CCN(CC)S(=O)(=O)c1cc(C(=O)n2cccn2)c(Cl)cc1Cl | 0.061 | -0.29 | 0.58 | 2
CCc1ccc(C(=O)COC(=O)C(Cc2ccccc2)NC(=O)C2CCC(C)CC2)cc1 (centres undefined) | . | . | 0.16 | -0.023
Cc1cccnc1NC(=O)COc1ccc2oc3c(c2c1)CCCC3 | -0.32 | -0.41 | 1.1 | -5.6*
COC(C[C@@H]1O[C@H]1C(=O)COCc1ccccc1)OC | . | . | . | 1.2
c1csc(C(c2nnnn2C2CCCC2)N2CCOCC2)c1 (centres undefined) | 0.9 | 0.0004 | -0.46 | -0.076
O=c1[nH]c(=O)n(C2CCCCCC2)c(O)c1C=NCc1ccc(F)cc1 | 0.23 | 0.84 | -1.7 | -6.7*
O=P(CCCCCCCCCP(=O)(c1ccccc1)c1ccccc1)(c1ccccc1)c1ccccc1 | . | . | -2.3 | -9.6*
CCCCn1cc(SCC(=O)O)c2ccccc21 | 21* | -0.55 | 1.6 | 0.34
COc1ccc(-n2c(SCC(=O)Nc3nc(C)cs3)nnc2-c2ccoc2C)cc1 | . | . | -1.1 | -6.5*
COc1ccc(C(=O)NCc2ccccc2)cc1S(=O)(=O)N1CCCc2ccccc21 | . | . | -1.4 | -5.3*
COc1cc(C(=O)NC2CCCNC2)cc(OC)c1OC (centres undefined) | . | . | . | 0.24
N#Cc1ccc(OCC(=O)Nc2ccccc2NS(=O)(=O)c2cccs2)cc1 | . | . | -1.1 | .
CCS(=O)(=O)N1CCC(C(=O)NCCc2ccccc2)CC1 | 0.81 | 0.14 | 0.81 | 0.14
CCC1S/C(=C(\C#N)C(=O)NCc2ccco2)N(c2ccc(Br)cc2)C1=O (centres undefined) | 0.43 | -0.24 | -0.03 | -5.4*
Cc1ccc(NC(=O)CCc2ccc(S(=O)(=O)NC3CCCCC3)cc2)cc1 | . | . | 1.8 | -1.7
COc1ccc(OCC(=O)Nc2sc3c(c2C(=O)NCC2CCCO2)CCC3)cc1 (centres undefined) | . | . | -0.84 | -2.2
Cc1ccc(S(=O)(=O)Nc2cccc(NC(=O)CN3CCCCC3)c2)cc1 | . | . | 0.65 | 0.7
SMILES | M1 antagonist | M1 ag | PTK2B oligo ant | Cav32 inh
O=C(COc1ccccc1Cl)NCc1ccncc1 | 0.23 | 0.3 | -0.38 | 0.88
Cc1ccc2c(c1)N(CCC(=O)NCCCOC(C)C)C(=O)C(C)O2 (centres undefined) | 0.0065 | 0.85 | -1.1 | 0.75
CCOC(=O)c1c(NC(=O)c2ccc(Cl)s2)sc(C)c1C | 0.032 | 0.31 | . | -0.022
Cc1cc(=O)n2[nH]c(SCc3ccccc3)nc2n1 | . | . | 1 | 0.27
CCc1ccc2nc(SCC(=O)N3CC(=O)Nc4ccccc43)c(C#N)cc2c1 | . | . | -3.4* | 0.22
CC1CCCCN1C(=O)CSc1nnc(Cc2ccccc2)n1C (centres undefined) | . | . | 0.31 | -0.42
CCO[C@H]1OC(C(=O)N2CCN(Cc3ccc4c(c3)OCO4)CC2)=C[C@@H](c2ccc(Br)cc2)[C@@H]1CCCO | . | . | . | -0.73
Cc1ccccc1N1CCN(C(=O)c2ccc(Oc3ccc(C(F)(F)F)cn3)cc2)CC1 | . | . | -1 | -6*
O=C1c2ccccc2NC(c2c(Cl)cccc2Cl)N1Cc1ccccc1 (centres undefined) | . | . | -1.7 | -11*
CCOC(=O)c1cc([N+](=O)[O-])c([N+](=O)[O-])cc1NC(C)=O | . | . | 0.54 | .
O=C(CSCc1ccc(F)cc1)Nc1nc2c(s1)CCCC2 | . | . | 0.11 | -6.6*
COCCN1C=C(C(=O)OC)C(c2cc(Br)c(OC)c(OC)c2)C(C(=O)OC)=C1 | 1 | 1.3 | -3.4* | -0.34
CCOC(=O)Cc1ccc(NS(=O)(=O)c2ccc(SC)cc2)cc1 | -0.24 | -1.5 | -0.63 | -6.2*
Cc1ccccc1NS(=O)(=O)c1cc(C(=O)NCCC2=CCCCC2)ccc1C | . | . | -1.7 | -3.4*
COC(=O)Nc1cccn(Cc2c(Cl)cccc2Cl)c1=O | . | . | -0.15 | 0.76
CSc1nnc(CSc2cc(C)nc(N(C)C)n2)o1 | . | . | 0.36 | .
O=C(CSC1=Nc2ccccc2C2=NC(CC(=O)NC3CCCCC3)C(=O)N12)NCc1ccco1 (centres undefined) | -0.11 | -1.1 | -0.71 | -0.71
O=C(CCC(=O)OCc1ccc(C(=O)Oc2ccccc2)cc1)Nc1cccc2ccccc12 | . | . | 0.67 | -0.078
Cc1ccnc(NC(=O)c2cccc(NS(=O)(=O)c3ccccc3C)c2)c1 | . | . | 0.92 | -2.4
Cc1ccc(N(CC(=O)NCCSCc2ccco2)S(=O)(=O)c2ccc(C)cc2)cc1 | . | . | 0 | -5.3*
O=C(CN1CCOCC1)Nc1nc(-c2ccc3c(c2)CCN3S(=O)(=O)c2ccccc2)cs1 | 0.091 | -0.91 | -3* | 0.0022
CC(CC(=O)Nc1nc2ccccc2[nH]1)c1ccccc1 (centres undefined) | . | . | -0.94 | -5.7*
CCOC(=O)C1=C(CC)OC(N)=C(C#N)C1c1cccs1 (centres undefined) | . | . | -0.07 | 0.3
Cc1ccc(NC(=S)NN(C)c2cc(C)nc(C)n2)cc1 | . | . | 0.15 | .
CC(C)(C)c1cc(C(C)(C)C)cc(S(=O)(=O)CCc2ccccn2)c1 | . | . | -0.45 | -6.9*
SMILES | M1 antagonist | M1 ag | PTK2B oligo ant | Cav32 inh
COc1ccccc1-c1nnc(SCC(=O)Nc2nc(-c3ccccc3)cs2)n1C | 0.098 | 1.2 | -3.2* | -6.6*
COc1ccc(CCNC(=O)C(=O)NCc2ccc(C(C)C)cc2)cc1OC | . | . | -0.68 | -7.3*
COc1cccc(OCC(=O)Nc2c(C(=O)Nc3ccc(OC)cc3OC)oc3ccccc23)c1 | -0.38 | -0.59 | . | .
O=c1ccccn1Cc1c(F)cccc1Cl | . | . | 0.66 | 0.84
Cc1cccc(Nc2ccccc2C(=O)OCC(=O)N(C)C2CCS(=O)(=O)C2)c1C (centres undefined) | . | . | 0.7 | -3.4*
COc1cc(Cl)c(C)cc1NC(=O)CSc1ccc(NC(C)=O)cc1 | . | . | -1.2 | .
CCOC(=O)c1cn(-c2ccccc2)nc1-c1cccnc1 | . | . | -2 | -0.18
CN(c1ccccc1)S(=O)(=O)c1cccc(NC(=O)CSc2nncs2)c1 | . | . | -0.64 | .
CC(=O)Nc1ccc(S(=O)(=O)N2CCSC2c2ccc(C)cc2)cc1 (centres undefined) | -0.047 | 0.006 | -1.8 | -4.2*
CCOC(=O)C(C(=O)Nc1nc2ccccc2s1)C1CCCCC1 (centres undefined) | . | . | -2.2 | -7.8*
